Measured values: the supplement of paper PMC4840960
± gives the standard deviation of the averaged measurements.

Test system: E18 rat cortical neuron-glia co-culture
Assay: fiber score / MBP score (myelination specific beyond OL differentiation) (ratio); higher = more myelination-specific MBP alignment
Conditions: 1 µM; treatment time: 8 days (DIV5-DIV13)
Procedure, shortened: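 Library compounds were applied at 1 or 5 µM in myelination medium, DIV5 to DIV13, to primary E18 rat cortical co-cultures grown at 20,000 cells/well in 96-well plates. After 4 % paraformaldehyde fixation and MBP/Olig2/DAPI immunostaining, four 10X fields per well in duplicate wells were scored. Each value is continuous MBP fiber length per Olig2+ nucleus divided by thresholded MBP area × intensity per Olig2+ nucleus.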

Question: How did the “fiber score / MBP score” value turn out when `CC(=O)O[C@H]1C[C@@H]2CC[C@@H]3[C@H](CC[C@@]4(C)[C@H]3C[C@H]([N+]3(C)CCCCC3)[C@@H]4OC(C)=O)[C@@]2(C)C[C@@H]1N1CCCCC1` [Vecuronium Bromide] was run?
Answer: 0.647

Question: Which “fiber score / MBP score” value does the source give for `Clc1ccc2nsnc2c1NC1=NCCN1` [Tizanidine] here?
Answer: 0.796

Question: How did the “fiber score / MBP score” value turn out when `CO[C@@]1(NC(=O)Cc2cccs2)C(=O)N2C(C(=O)O)=C(COC(N)=O)CS[C@@H]21` [Cefoxitin] was run?
Answer: 0.901

Question: With `C[C@H]1COc2c(C3(N)CC3)c(F)cc3c(=O)c(C(=O)O)cn1c23` [Pazufloxacin] as the molecule, how does the “fiber score / MBP score” value read?
Answer: 0.814

Question: With `Cc1cccc(Nc2ccncc2S(=O)(=O)NC(=O)NC(C)C)c1` [Torsemide] as the molecule, how does the “fiber score / MBP score” value read?
Answer: 0.837

Question: With `CCn1cc(C(=O)O)c(=O)c2cc(F)c(N3CCNCC3)cc21` [Norfloxacin] as the molecule, how does the “fiber score / MBP score” value read?
Answer: 0.701

Question: `OCCN1C[C@H](O)[C@@H](O)[C@H](O)[C@H]1CO` [Miglitol] was tested. Which “fiber score / MBP score” value did it give?
Answer: 0.881

Question: With `CC(C)(C)NCC(O)c1cc(O)cc(O)c1` (configuration not stated) [Terbutaline] as the molecule, how does the “fiber score / MBP score” value read?
Answer: 0.31

Question: For `O=C(O)c1cc(=O)c2c(OCC(O)COc3cccc4oc(C(=O)O)cc(=O)c34)cccc2o1` [Cromolyn Sodium], which “fiber score / MBP score” value is on record?
Answer: 0.501

Same assay, conditions: 5 µM; treatment time: 8 days (DIV5-DIV13)

Question: With `Oc1ccc(C2CNCCc3c2cc(O)c(O)c3Cl)cc1` (configuration not stated) [Fenoldopam] as the molecule, how does the “fiber score / MBP score” value read?
Answer: 0.611

Question: For `COc1ccc(CC(C)NCC(O)c2ccc(O)c(NC=O)c2)cc1` (configuration not stated) [Formoterol], which “fiber score / MBP score” value is on record?
Answer: 0.726

Question: `C[C@](N)(Cc1ccc(O)c(O)c1)C(=O)O` [Methyldopa] was tested. Which “fiber score / MBP score” value did it give?
Answer: 0.884

Question: Which “fiber score / MBP score” value does the source give for `Cc1cccc(C)c1OCC(C)N` (configuration not stated) [Mexiletine] here?
Answer: 0.965

Question: With `N=C(N)NC(=O)c1nc(Cl)c(N)nc1N` [Amiloride] as the molecule, how does the “fiber score / MBP score” value read?
Answer: 0.827

Question: `CCN1CCN(C(=O)N[C@@H](C(=O)N[C@@H]2C(=O)N3[C@@H]2SC(C)(C)[C@@H]3C(=O)O)c2ccccc2)C(=O)C1=O` [Piperacillin] was tested. Which “fiber score / MBP score” value did it give?
Answer: 0.948

Question: For `Oc1ncnc2[nH]ncc12` [Allopurinol], which “fiber score / MBP score” value is on record?
Answer: 0.903

Question: With `C=CC1=C(C(=O)O)N2C(=O)[C@@H](NC(=O)/C(=N\OCC(=O)O)c3csc(N)n3)[C@H]2SC1` [Cefixime] as the molecule, how does the “fiber score / MBP score” value read?
Answer: 1.4

Question: With `CC(C)NCC(O)COc1ccc(CCOCC2CC2)cc1` (configuration not stated) [Betaxolol] as the molecule, how does the “fiber score / MBP score” value read?
Answer: 0.615

Question: How did the “fiber score / MBP score” value turn out when `CC1=C(/C=C/C(C)=C/C=C/C(C)=C/C(=O)O)C(C)(C)CCC1` [Retinoic Acid] was run?
Answer: 0.533

Question: `Cc1onc(-c2ccccc2)c1-c1ccc(S(N)(=O)=O)cc1` [Valdecoxib] was tested. Which “fiber score / MBP score” value did it give?
Answer: 0.733

Question: With `CC(C)(C#N)c1cc(Cn2cncn2)cc(C(C)(C)C#N)c1` [Anastrozole] as the molecule, how does the “fiber score / MBP score” value read?
Answer: 0.734

Question: For `Cc1cnc(C(=O)NCCc2ccc(S(=O)(=O)NC(=O)NC3CCCCC3)cc2)cn1` [Glipizide], which “fiber score / MBP score” value is on record?
Answer: 0.658

Question: Which “fiber score / MBP score” value does the source give for `O=C1c2c(O)cc(O)cc2O[C@H](c2ccc(O)c(O)c2)[C@H]1O` [Distylin] here?
Answer: 1.16

Question: With `NC(=O)c1cnccn1` [Pyrazinamide] as the molecule, how does the “fiber score / MBP score” value read?
Answer: 0.862

Question: With `CCOC(=O)C1=C(C)NC(C)=C(C(=O)OC)C1c1cccc([N+](=O)[O-])c1` (configuration not stated) [Nitrendipine] as the molecule, how does the “fiber score / MBP score” value read?
Answer: 1.09

Question: Which “fiber score / MBP score” value does the source give for `CCCN[C@H]1CCc2nc(N)sc2C1` [Pramipexole] here?
Answer: 0.903 ± 0.21

Question: Which “fiber score / MBP score” value does the source give for `CN(C)CCOC(c1ccc(Cl)cc1)c1ccccn1` (configuration not stated) [Carbinoxamine] here?
Answer: 1.23

Question: With `OC(c1cc(C(F)(F)F)nc2c(C(F)(F)F)cccc12)C1CCCCN1` (configuration not stated) [Mefloquine] as the molecule, how does the “fiber score / MBP score” value read?
Answer: 0.574

Question: How did the “fiber score / MBP score” value turn out when `CCCCC(=O)N(Cc1ccc(-c2ccccc2-c2nnn[nH]2)cc1)[C@H](C(=O)O)C(C)C` [Valsartan] was run?
Answer: 0.655

Question: How did the “fiber score / MBP score” value turn out when `COc1cc(C[C@@H](CO)[C@H](CO)Cc2ccc(O)c(OC)c2)ccc1O` [Secoisolariciresinol] was run?
Answer: 0.777

Question: With `CNCCCCOc1ccccc1Cc1ccccc1` [Bifemelane] as the molecule, how does the “fiber score / MBP score” value read?
Answer: 0.543

Question: For `OC(CCN1CCCC1)(c1ccccc1)C1CCCCC1` (configuration not stated) [Procyclidine], which “fiber score / MBP score” value is on record?
Answer: 1.05

Question: How did the “fiber score / MBP score” value turn out when `CCOC(=O)[C@H](CCc1ccccc1)N[C@H]1CCc2ccccc2N(CC(=O)O)C1=O` [Benazepril] was run?
Answer: 0.971

Question: For `CCC[C@@H]1C[C@@H](C(=O)N[C@@H]([C@H]2O[C@H](SC)[C@H](O)[C@@H](O)[C@H]2O)[C@@H](C)O)N(C)C1` [Lincomycin], which “fiber score / MBP score” value is on record?
Answer: 0.914

Question: Which “fiber score / MBP score” value does the source give for `CCc1cccc2c3c([nH]c12)C(CC)(CC(=O)O)OCC3` (configuration not stated) [Etodolac] here?
Answer: 1.38

Question: Which “fiber score / MBP score” value does the source give for `O=C(O[C@@H]1Cc2c(O)cc(O)cc2O[C@@H]1c1cc(O)c(O)c(O)c1)c1cc(O)c(O)c(O)c1` [Epigallocatechin gallate] here?
Answer: 1.01

Question: For `Cc1occc(=O)c1O` [Maltol], which “fiber score / MBP score” value is on record?
Answer: 0.672

Question: How did the “fiber score / MBP score” value turn out when `CCCCN1CCCCC1C(=O)Nc1c(C)cccc1C` (configuration not stated) [Bupivacaine] was run?
Answer: 0.575

Question: For `CC(=O)O[C@H]1C[C@@H]2CC[C@@H]3[C@H](CC[C@@]4(C)[C@H]3C[C@H]([N+]3(C)CCCCC3)[C@@H]4OC(C)=O)[C@@]2(C)C[C@@H]1N1CCCCC1` [Vecuronium Bromide], which “fiber score / MBP score” value is on record?
Answer: 0.791

Question: With `Clc1ccc2nsnc2c1NC1=NCCN1` [Tizanidine] as the molecule, how does the “fiber score / MBP score” value read?
Answer: 0.443

Question: `CO[C@@]1(NC(=O)Cc2cccs2)C(=O)N2C(C(=O)O)=C(COC(N)=O)CS[C@@H]21` [Cefoxitin] was tested. Which “fiber score / MBP score” value did it give?
Answer: 0.686

Question: With `C[C@H]1COc2c(C3(N)CC3)c(F)cc3c(=O)c(C(=O)O)cn1c23` [Pazufloxacin] as the molecule, how does the “fiber score / MBP score” value read?
Answer: 1.19

Question: `Cc1cccc(Nc2ccncc2S(=O)(=O)NC(=O)NC(C)C)c1` [Torsemide] was tested. Which “fiber score / MBP score” value did it give?
Answer: 0.949

Question: How did the “fiber score / MBP score” value turn out when `CCn1cc(C(=O)O)c(=O)c2cc(F)c(N3CCNCC3)cc21` [Norfloxacin] was run?
Answer: 0.729

Question: Which “fiber score / MBP score” value does the source give for `OCCN1C[C@H](O)[C@@H](O)[C@H](O)[C@H]1CO` [Miglitol] here?
Answer: 0.788

Question: How did the “fiber score / MBP score” value turn out when `CC(C)(C)NCC(O)c1cc(O)cc(O)c1` (configuration not stated) [Terbutaline] was run?
Answer: 0.251

Question: How did the “fiber score / MBP score” value turn out when `O=C(O)c1cc(=O)c2c(OCC(O)COc3cccc4oc(C(=O)O)cc(=O)c34)cccc2o1` [Cromolyn Sodium] was run?
Answer: 0.409
